Source: PubChem BioAssay
M1 agonist: agonists of M1 muscarinic receptor. CHO-M1 cells, Fluo-4 calcium fluorescence, agonist mode; active compounds read high. B-score at 10 µM. hit rate 3% among 64,000. AID 626;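 active means fluorescence rise, raw or as B-score row- and column-corrected plate score, outside the 99.7% band of its plate's samples, either direction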
WNV protease inh: blocks West Nile virus NS2B-NS3 protease activity; hit rate 0.18% among 65,000; P06935; WNV NS2B-NS3 protease, fluorogenic substrate Ex360/Em465; active compounds read low; AID 577; z-score (no concentration beside the values); in the data active means z-score below about -3
M1 antag: antagonists of rat M1 muscarinic receptor | B-score at 10 µM | P08482 | hit rate 3.4% among 64,000 | CHO-M1 cells, Fluo-4 calcium, ACh EC80 antagonist mode; active compounds read low | AID 628;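 active means calcium fluorescence response, raw or row-and-column corrected B-score, differing from the plate sample mean either way at a set confidence level, mostly lower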
Target sequence (P08482 whole entry, looked up): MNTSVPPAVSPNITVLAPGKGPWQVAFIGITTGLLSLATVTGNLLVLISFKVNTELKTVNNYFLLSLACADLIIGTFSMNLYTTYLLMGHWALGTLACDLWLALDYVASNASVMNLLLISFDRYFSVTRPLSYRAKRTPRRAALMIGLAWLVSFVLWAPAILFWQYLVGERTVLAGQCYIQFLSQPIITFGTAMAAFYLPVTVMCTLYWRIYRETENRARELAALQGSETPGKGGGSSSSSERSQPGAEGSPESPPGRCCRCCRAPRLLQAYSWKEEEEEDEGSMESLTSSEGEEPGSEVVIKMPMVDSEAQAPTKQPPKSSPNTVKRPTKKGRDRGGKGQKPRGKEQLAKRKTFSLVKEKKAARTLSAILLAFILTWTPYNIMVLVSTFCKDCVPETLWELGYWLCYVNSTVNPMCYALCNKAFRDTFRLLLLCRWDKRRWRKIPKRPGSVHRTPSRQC
D1 allo mod: allosterically modulates the human D1 dopamine receptor | HEK293 D1, CRE-luciferase, dopamine EC30 potentiation; actives deviate in either direction | B-score at 10 µM | hit rate 5.9% among 58,000;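 active means luminescence count or its row- and column-corrected plate score outside the 99.7% band of the plate's sample wells, on either side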
mHtt clearance: compounds clearing mutant huntingtin protein; HeLa Exon1htt(103Q)mCFP, aggregate imaging; zero = plate's median compound well; inhibition, % at 1.5 µM; hit rate 0.42% among 47,000; AID 853;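 active means inhibition of aggregate fluorescence above about 70%, also judged a hit by eye on the cell image, limit read from the data, passing the limit was not always enough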;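 further: cells exposed to compound for three days before fixation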
An asterisk follows results filed as active. Most compounds without a hit are left out; they make up all but 8.9% or so of the library.

What do the screens show for `COc1ccc(-n2ncc3c(N4CCCCC4)ncnc32)cc1`?
M1 agonist: 1.7; WNV protease inh: 2; M1 antag: -0.00098; D1 allo mod: -7.1*

What do the screens show for `CCN(CC)c1ccc2cc(-c3nnc(-c4ccncc4)o3)c(=O)oc2c1`?
M1 agonist: 401*; WNV protease inh: -0.04; M1 antag: -15*; mHtt clearance: 21

What do the screens show for `COc1ccc(-c2cc(C(F)(F)F)nc(SCC(=O)Nc3cc(C)on3)n2)cc1OC`?
M1 agonist: -1.8; WNV protease inh: -0.49; M1 antag: 1.4; D1 allo mod: 24*; mHtt clearance: -28

Results for CC(=O)Nc1nc2ccccc2n1CCOc1ccccc1Cl ?
M1 agonist: -1; WNV protease inh: -5.6*; M1 antag: 0.78; D1 allo mod: -0.83; mHtt clearance: 43

How did Cn1c(=O)c2c(SCC(=O)N3CCN(c4ccccc4)CC3)nc(C3CC3)nc2n(C)c1=O do in these assays?
M1 agonist: 4.8*; WNV protease inh: -0.61; M1 antag: -2.3*; D1 allo mod: -3.6

How did O=C(CSc1nnc(Cc2ccccc2)n1Cc1ccco1)NC12CC3CC(CC(C3)C1)C2 do in these assays?
M1 agonist: 2.1; WNV protease inh: 1.3; M1 antag: -1.8; D1 allo mod: -0.43; mHtt clearance: 2

How did CN(C)c1ccc(N=Cc2ccco2)cc1 do in these assays?
M1 agonist: -0.52; WNV protease inh: -0.85; M1 antag: -0.03; D1 allo mod: -0.0048

Results for Cn1c(SCC(=O)N2c3ccccc3Sc3ccc(Cl)cc32)nnc1-c1ccco1 ?
M1 agonist: -0.46; WNV protease inh: -1.1; M1 antag: -0.43; D1 allo mod: 2.1

How did COc1cc(C2CC(C(F)(F)F)n3ncc(C(=O)O)c3N2)cc(OC)c1OC (stereo not given) do in these assays?
M1 agonist: -0.011; WNV protease inh: -5.8*; M1 antag: 0.57; mHtt clearance: -40

How did O=C(NC1CC1)c1ccc(-c2nc3ccccc3s2)s1 do in these assays?
M1 agonist: 1; WNV protease inh: -0.78; M1 antag: 0.28; D1 allo mod: -6*; mHtt clearance: -2

What do the screens show for `Cc1nc2sc3c(c2c(=O)o1)CCCC3`?
M1 agonist: -0.43; WNV protease inh: 1.2; M1 antag: -0.12; D1 allo mod: -0.15; mHtt clearance: 12

What do the screens show for `Cc1cc(C)n2nc(C(=O)OCC(=O)Nc3ccc4c(c3)OCO4)nc2n1`?
M1 agonist: -0.82; WNV protease inh: -0.14; M1 antag: 0.83; D1 allo mod: -4.9*; mHtt clearance: -32

What do the screens show for `CCOc1ccc(Nc2oc(-c3cccc(Cl)c3)nc2C#N)cc1`?
mHtt clearance: 13

What do the screens show for `CC1=C(C(=O)OCc2ccc3c(c2)OCO3)C(c2ccccc2)NC(=O)N1` (stereo not given)?
M1 agonist: -0.64; WNV protease inh: -1.2; M1 antag: -0.27; D1 allo mod: -0.76; mHtt clearance: 74*

How did O=C(Nc1cccc(-c2cn3cccnc3n2)c1)c1ccc(Br)o1 do in these assays?
M1 agonist: 2; WNV protease inh: 1.2; M1 antag: -1.2; D1 allo mod: 0.75

What do the screens show for `CN(C)CCNc1oc(-c2ccccc2F)nc1C#N`?
M1 agonist: 0.42; WNV protease inh: -1; M1 antag: -0.047; D1 allo mod: 3.1; mHtt clearance: -186

Results for Cn1cc(C(=O)NCN2CCCCC2)c2ccccc21 ?
M1 agonist: -0.9; WNV protease inh: -6.6*; M1 antag: 0.018

How did O=C(c1cccnc1)N1CCCc2ccccc21 do in these assays?
M1 agonist: -3*; WNV protease inh: -0.33; M1 antag: 0.028; D1 allo mod: 0.26

What do the screens show for `Brc1ccccc1-c1nnc(CSc2nnc3sc4ccccc4n23)o1`?
M1 agonist: 1; WNV protease inh: 2.4; M1 antag: -0.61; D1 allo mod: 0.94

Results for COc1cccc(C2CC(c3ccccc3)Nc3nc(N)nn32)c1 (stereo not given) ?
M1 agonist: 2; WNV protease inh: 0.21; M1 antag: -0.42; D1 allo mod: 5.3*

Results for N#CC(C(=O)NC1CCCCC1)c1nc2ccccc2nc1N1CCOCC1 (stereo not given) ?
M1 agonist: 84*; WNV protease inh: 0.13; M1 antag: 1.7; D1 allo mod: 0.39

How did COc1ccc(C(=O)OCCN2CCOCC2)cc1 do in these assays?
mHtt clearance: -6

How did COC(=O)C1CCN(C(=O)CCCOc2ccccc2)CC1 do in these assays?
M1 agonist: -1.1; WNV protease inh: -0.38; M1 antag: 0.6; D1 allo mod: -2.4; mHtt clearance: -75

What do the screens show for `COc1ccc(NC(=O)N(CCN2CCCC2)Cc2cc3cc(OC)c(OC)cc3[nH]c2=O)cc1`?
M1 agonist: 0; WNV protease inh: -1.4; M1 antag: 1.2; D1 allo mod: -1.1; mHtt clearance: 4

What do the screens show for `Cc1ccc(C(=O)Nc2cccc(C(=O)NCc3ccccc3)c2)o1`?
M1 agonist: 3.1*; WNV protease inh: -0.44; M1 antag: -0.41; D1 allo mod: -1.2

How did COc1ccc(C2CC(c3ccccc3C)n3nc(N)nc3N2)cc1 (stereo not given) do in these assays?
M1 agonist: 0.013; WNV protease inh: -0.63; M1 antag: -0.048; D1 allo mod: -0.011

Results for COc1ccc(C(=O)c2c[nH]c3ccccc23)cc1 ?
M1 agonist: 0.93; WNV protease inh: 0.36; M1 antag: 0.0018; D1 allo mod: -2.2*; mHtt clearance: -38

What do the screens show for `CCn1cc(C(=O)O)c(=O)c2cc(F)c(N3CCN(C(=O)Nc4ccccc4)CC3)cc21`?
M1 agonist: -0.31; WNV protease inh: 2; M1 antag: 0.35; D1 allo mod: -2.2*; mHtt clearance: 6

What do the screens show for `O=C(Cn1c(SCC(=O)NC2CCCC2)nnc1-c1ccncc1)Nc1ccc2c(c1)OCO2`?
M1 agonist: -0.97; WNV protease inh: 0.13; M1 antag: -0.1; D1 allo mod: -0.59; mHtt clearance: 6

What do the screens show for `Nc1nnc(N2CCCCCC2)s1`?
M1 agonist: 0.28; WNV protease inh: 3.4; M1 antag: 0.5; D1 allo mod: -0.76

How did O=C(NCCCN1CCN(c2ccc(F)cc2)CC1)c1cccc(N2CCCC2=O)c1 do in these assays?
M1 agonist: -0.69; WNV protease inh: 1.3; M1 antag: 0.83; D1 allo mod: -6.1*; mHtt clearance: 57

How did CCOC(=O)N1CCN(C2OC(=O)c3ccccc32)CC1 (stereo not given) do in these assays?
M1 agonist: 32*; WNV protease inh: -0.7; M1 antag: -2*; mHtt clearance: 22

What do the screens show for `CCCN(CCC)CCNC(=O)C1CCCN(S(=O)(=O)c2ccc3c(c2)oc(=O)n3C)C1` (stereo not given)?
M1 agonist: 0.41; WNV protease inh: 1.7; M1 antag: -0.65; D1 allo mod: -3.1*

How did O=C(NC1=NCCS1)c1ccc(OCC2CCCO2)cc1 (stereo not given) do in these assays?
M1 agonist: 1.1; WNV protease inh: 0.56; M1 antag: 0.38; D1 allo mod: -3*

What do the screens show for `N#Cc1c(/N=C/c2ccco2)sc2c1CCCCC2`?
M1 agonist: 0.78; WNV protease inh: -0.58; M1 antag: -0.54; D1 allo mod: -4.2*

Results for O=c1c2c3nc4ccccc4nc3n(CC3CCCO3)c2ncn1CCc1ccccc1 (stereo not given) ?
M1 agonist: 1.3; WNV protease inh: 0.16; M1 antag: -0.68; D1 allo mod: 0.35

How did CCOc1ccccc1C(=O)N(Cc1ccccc1)Cc1cc2cc3c(cc2[nH]c1=O)OCCO3 do in these assays?
mHtt clearance: -8
